# Shown are actives, neighbours in structure and some others; about 3% of the full set was active somewhere.
# p53null 32C tox – qHTS Screen for Compounds that Selectively Target Cancer Cells with p53 Mutations: Cytotoxicity of p53 Null Cells at the Permissive Temperature; H1299-neo p53 null cells, ATP luminescence, 24 h, 32C; Potency, µM (series often up to 46.1 µM), for inactives: top-dose activity change, negative = cytotoxicity, usual class: cytotoxic; actives 0.62% (n = 55,000);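 note: potency is the fitted concentration of half-maximal effect; 0% = DMSO only and -100% = full killing by 100 µM tamoxifen; nearly all actives have a fitted effect of over 55% in size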
#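 We seeded p53-null H1299-neo cells, incubated them overnight at 37C, and added compounds across a range up to 46 uM. After 24 hours at 32C, ATP reagent was applied for 20 min at room temperature and luminescence recorded.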
# p53null 39C kill – qHTS Screen for Compounds that Selectively Target Cancer Cells with p53 Mutations: Cytotoxicity of p53 Null Cells at the Nonpermissive Temperature. H1299 p53-null (neo) cells, 39C, ATPlite viability, 24 h. actives 0.97% (n = 55,000). Potency, µM (series often up to 46.1 µM), for inactives: at the top dose activity, negative = cell killing, actives largely listed as cytotoxic. AID 904, 2007;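 note: potency is the fitted concentration of half-maximal effect; 0% = DMSO only and -100% = full killing by 100 µM tamoxifen; nearly all actives have a fitted effect of over 50% in size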
#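 Luminescent ATP signal reported cell survival after H1299 lines (neo, p53 null; or p53 A138V) received up to 46 uM compound and 24 hr incubation at 39C.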
# mTORC1 inh – Acumen qHTS Assay for Inhibitors of the mTORC1 Signaling Pathway in MEF (Tsc2-/-, p53-/-) Cells: Sytravon; Tsc2-/- p53-/- MEF, phospho-rpS6 immunofluorescence/PI, 24 h; Potency, µM (top dose mostly 38.3 µM), for inactives: at the highest dose activity change, negative = inhibition, most hits filed as inhibitors; actives 0.78% (n = 44,000);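 note: potency is the fitted concentration of half-maximal effect; plate controls were DMSO for no effect and rapamycin for full effect; nearly all actives have a fitted effect of over 50% in size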
#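 Read-out: phospho-S6 Alexa-488 intensity over PI intensity per well, scored as % active cells using thresholds from rapamycin (7.5 nM) and DMSO controls. Tsc2-/-, p53-/- MEFs exposed to compound for 24 h; PI cell count recorded as viability.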
# PMP22 txn – Cell-based coincidence reporter assay to measure PMP22 gene transcription in S16 Pmp22-F2sN cells - Primary screen; AID 1508649, 2021; Potency, µM (doses to about 57.5 µM), for the others: at the highest dose activity change, negative = inhibition, most hits filed as inhibitors; actives 2% (n = 43,000); S16 Pmp22-F2sN Schwann cells, FLuc/NLuc coincidence luminescence, 24 h; active = clear falling dose curves in both reporters; inconclusive = both reporters move, but less clearly or upward; inactive = either reporter flat; the % is the NLuc reporter signal; note: potency is the fitted concentration of half-maximal effect; % is set by controls: 0 for no effect and ±100 for the full control effect
#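 qHTS, 1536-well. Cells seeded, compounds added by pin tool, 24 h 37C. Nano-Glo reagent 1 (lysis/FLuc), 10 min RT, read; Stop&Glo, 10 min RT, read NLuc.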
# OvCa metastasis – Primary qHTS assay for Inhibitors of ovarian cancer metastasis using an organotypic tumor microenvironment (TME) model; Potency, µM (titrated, usually from 45.8 µM), for the others: at the top dose activity change, negative = inhibition, usual class: inhibitors; AID 1963576, 2024; SKOV3ip1-GFP adhesion/invasion on 3D omental model, fluorescence; actives 0.1% (n = 46,000);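 note: potency is the fitted concentration of half-maximal effect; plate controls were DMSO wells for no effect and tomatine positive control wells for full effect; nearly all actives have a fitted effect of over 65% in size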
#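 A 3D layer of primary human omental fibroblasts, mesothelial cells, fibronectin and collagen I, grown 48 hr, received SKOV3ip1-GFP cells in serum-free medium plus compounds at 0.36-46 umol/L. After 2 hr RT and 16 hr 37 C, fixed adherent GFP cells were counted; normalized to DMSO and tomatine.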
# S16 F2sN tox – Cell viability qHTS assay in S16 Pmp22-F2sN cells; S16 Pmp22-F2sN Schwann cells viability, CellTiter-Glo, 24 h; Potency, µM (titrated, usually from 57.5 µM), for the others: top-dose activity change, negative = cytotoxicity, most hits filed as cytotoxic; actives 0.48% (n = 43,000); note: potency is the fitted concentration of half-maximal effect; % is set by controls: 0 for no effect and ±100 for the full control effect; nearly all actives have a fitted effect of over 65% in size
#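 Used to flag compounds lowering reporter output through toxicity, this quantitative HTS measures ATP-based CellTiter-Glo luminescence in S16 Pmp22-F2sN Schwann cells after 24 h compound exposure at 37C.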
# NLuc saturating – Biochemical NLuc saturation counterscreen for small molecule modulators of PMP22 gene expression - Nano-Glo assay; shares compounds with PMP22 txn; Secreted NLuc enzyme (filtered S16 cell medium), Nano-Glo luminescence; Potency, µM (titrated, usually from 57.5 µM), without a hit: at the top dose activity change, negative = inhibition, actives largely listed as inhibitors; actives 4% (n = 690); note: potency is the fitted concentration of half-maximal effect; % is set by controls: 0 for no effect and ±100 for the full control effect
# NLuc Km ctr – Biochemical coelenterazine-based NLuc counterscreen for small molecule modulators of PMP22 gene expression - Km assay. shares compounds with PMP22 txn. Potency, µM (series often up to 57.5 µM), inactives show at the highest dose activity change, negative = inhibition, hits mostly inhibitors. actives 5% (n = 690). secreted NLuc enzyme, coelenterazine luminescence, Km conditions. AID 1508639, 2021; note: potency is the fitted concentration of half-maximal effect; % is set by controls: 0 for no effect and ±100 for the full control effect
# FLuc counter – Biochemical FLuc counterscreen for small molecule modulators of PMP22 gene expression. purified P. pyralis FLuc, luminescence, 10 min. Potency, µM (top dose mostly 57.5 µM), inactives show at the highest dose activity, negative = inhibition, usual class: inhibitors. AID 1508640, 2021. 690 tested, under 10 active. shares compounds with PMP22 txn; note: % of control where 0% means no effect
# Target sequence (P08659 whole entry, looked up): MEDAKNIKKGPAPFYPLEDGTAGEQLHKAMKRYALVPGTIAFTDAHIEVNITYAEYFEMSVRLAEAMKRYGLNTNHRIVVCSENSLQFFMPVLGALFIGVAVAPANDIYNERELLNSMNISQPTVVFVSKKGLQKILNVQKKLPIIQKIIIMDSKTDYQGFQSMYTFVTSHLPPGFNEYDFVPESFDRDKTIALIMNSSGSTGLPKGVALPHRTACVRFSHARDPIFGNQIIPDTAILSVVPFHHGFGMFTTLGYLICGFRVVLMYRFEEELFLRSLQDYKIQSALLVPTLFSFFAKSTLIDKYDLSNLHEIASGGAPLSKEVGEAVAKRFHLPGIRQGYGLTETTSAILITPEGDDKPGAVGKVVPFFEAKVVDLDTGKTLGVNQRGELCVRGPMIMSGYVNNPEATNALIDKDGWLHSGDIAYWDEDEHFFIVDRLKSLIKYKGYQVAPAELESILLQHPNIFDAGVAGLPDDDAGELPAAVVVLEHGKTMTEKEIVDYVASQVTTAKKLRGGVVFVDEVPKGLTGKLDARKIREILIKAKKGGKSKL
# S16 viab conf – Cell viability qHTS assay in S16 Pmp22-F2sN cells - Confirmatory screen; shares compounds with PMP22 txn; S16 Schwann cells viability, CellTiter-Glo ATP luminescence, 24 h; AID 1508641, 2021; Potency, µM (top dose mostly 57.5 µM), for the others: at the highest dose activity change, negative = viability loss, most hits filed as cytotoxic; actives 7% (n = 690); note: potency is the fitted concentration of half-maximal effect; % is set by controls: 0 for no effect and ±100 for the full control effect
# PMP22 txn conf – Cell-based coincidence reporter assay to measure PMP22 gene transcription in S16 Pmp22-F2sN cells - Confirmatory screen; shares compounds with PMP22 txn; S16 Schwann cells Pmp22-F2sN, dual luciferase, 24 h; Potency, µM (doses to about 57.5 µM), for inactives: top-dose activity change, negative = inhibition, usual class: inhibitors; actives 22% (n = 690); active = clear falling dose curves in both reporters; inconclusive = both reporters move, but less clearly or upward; inactive = either reporter flat; the % is the FLuc reporter signal; note: potency is the fitted concentration of half-maximal effect
# * = called active by the depositor; i = inactive; u = inconclusive; x = no result given; [ ] = another dose, or the depositor's remark. Unless noted, calls come from the whole dose curve; as a rule, active = well fitted curve in the direction sought with a large enough effect; inconclusive = small, poorly fitted or top-dose-only effect, or another doubt; inactive = no such curve, though single readings can be large; an effect the other way counts as inactive or inconclusive.
SMILES,p53null 32C tox,p53null 39C kill,mTORC1 inh,PMP22 txn,OvCa metastasis,S16 F2sN tox,NLuc saturating,NLuc Km ctr,FLuc counter,S16 viab conf,PMP22 txn conf
Oc1ccc(C2=Cc3ccc(O)cc3OC2)cc1,x,x,x,x,4%,x,x,x,x,x,x
COCCn1c(SCc2ccccc2F)nc2c([nH]c3ccccc32)c1=O,-5%,16%,-6%,11µM*,-5%,1%,-6%,0%,6%,-21%,u
Cc1cc(C)c(NC(=O)Cn2c(=O)oc3cc(S(=O)(=O)N4CCCCCC4)ccc32)c(C)c1,-1%,8%,-3%,u,i,-13%,-16%,2%,2%,-16%,u
COc1cc(-c2nn(C3CCC(N4CCN(C(C)=O)CC4)CC3)c3ncnc(N)c23)ccc1NC(=O)c1cc2ccccc2n1C (stereo unspecified),x,x,x,x,1%,x,x,x,x,x,x
COc1cc(OC)c(NS(=O)(=O)c2ccc3c(c2)NC(=O)CCS3)cc1Cl,3%,-16%,6%,14µM*,6%,u,u,u,-1%,-11%,u
Cc1ccc(-n2c(C)cc(/C=C(\C#N)C(=O)Nc3ccc(C)c(C)c3)c2C)cc1,5%[9.22 µM],-11%,1%,-10%,i,-1%,x,x,x,x,x
CCCCNc1nc2c(S(=O)(=O)c3ccc(Cl)cc3)nnn2c2ccsc12,0%,-8%,5%,20µM*,16%,0%,-14%,u,4%,-3%,-19%
CCOc1ccc(C2C=C(c3cccc(OC)c3)Nc3nnnn32)cc1 (stereo unspecified),-8%,u,-10%,-2%,i,10%,x,x,x,x,x
